Several values for one entry are separate records, joined by “and”; a condition that tells them apart may be missing. Identical values can stand only once. For some assays here: Results with a measured potency or affinity are listed apart. Activity calls are given as the source filed them. Unless noted, how the calls were made is not given here.

The nature of assay [1]: blockers of polyQ-driven CASP3 activation – cell-based (AID 1583). As to conditions: polyglutamine-induced caspase-3 activation, cell assay; stronger effect = higher value;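 tested at 10 µM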.
A short description of assay [2]: yeast 75Q aggregation reduction – 75Q-TubU reporter (AID 1593). The settings on record: Yeast 75Q polyglutamine aggregation reporter.
The nature of assay [3]: restoration of touch response, mutant HTT neurons – whole organism, C. elegans mechanosensory neurons, N-terminal huntingtin (AID 1599). The settings on record: C. elegans polyQ-huntingtin mechanosensory neurons, stronger effect = higher value.
The nature of assay [4]: blockers of cytochrome c efflux from mitochondria – biochemical, purified mitochondria (AID 1603).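 Further: mouse liver mitochondria challenged with calcium chloride; signal normalized to the plate average as 100%.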 The settings on record: stronger effect = lower value.
Assay [5] can be described thus: polyglutamine aggregate formation blockers (AID 1604). The settings on record: polyglutamine-induced protein aggregation inhibition assay; stronger effect = higher value; tested at 2.5 µM.
Assay [6] can be described thus: glutamate transport activators, MN-1 cells, MN-1 cell line (AID 1612).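 Further: tested at 1 µM final; 0% = mean of DMSO vehicle wells on each plate; positive means more glutamate uptake than control and negative means less.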 The settings on record: MN-1 motor neuron cells, stronger effect = higher value.
Assay [7] in a line: 75Q-TubH aggregate inhibition, S. cerevisiae, yeast (AID 1616). The settings on record: S. cerevisiae 75Q-TubH polyglutamine aggregation suppression; stronger effect = higher value.
Assay [8] in a line: compounds altering viability of human ES cells (AID 493140).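 Further: cells exposed to compounds for four days before counting.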 The settings on record: human embryonic stem cell survival screen; stronger effect = higher value.
Assay [9] can be described thus: signal quenchers or enhancers, Cy5 substrate/SSB – biochemical, NIH Clinical Collection, E. coli SSB, artefact control for HCV NS3 helicase inhibitor project (AID 743268). As to conditions: Cy5-oligo bound E. coli SSB, fluorescence interference.
The subject of assay [10] is Hepatitis C virus NS3 helicase. Nature of the assay: blockers of NS3h binding to DNA – biochemical, fluorescence polarization, NIH Clinical Collection, primary screen (AID 743270). The settings on record: NS3 helicase binding to Cy5-dT15 DNA, stronger effect = higher value, concentration not given here. (In general: Fluorescence polarisation rises when a labelled molecule tumbles more slowly, as on binding a larger partner.)

In assay [11] the target is Single-stranded DNA-binding protein (Escherichia coli (strain K12)) (UniProt P0AGE0). Nature of the assay: SSB-ssDNA binding inhibitors – biochemical, fluorescence polarization, NIH Clinical Collection, counter-screen for HCV NS3 helicase inhibitor project (AID 743271; in the data active means inhibition above about 28%). As to conditions: E. coli SSB-DNA binding, stronger effect = higher value, concentration not given here.
Assay [12] can be described thus: compounds distorting NS3 helicase fluorescence signal – biochemical, NIH Clinical Collection, artefact control for HCV NS3 helicase inhibitor project (AID 743272).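 Further: HCV NS3 helicase with a Cy5 labelled single stranded DNA probe.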 As to conditions: fluorescence interference counterscreen, HCV NS3 helicase assay; stronger effect = lower value.
The nature of assay [13]: galactose survival enhancers in mitochondrial complex I cybrids – cell-based, galactose medium, ATP luminescence, primary screen (AID 1645843;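 active means z-score of at least 1.8 in each of two replicates, scored against plate mean and spread of sample wells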;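 further: positive z means more ATP and so rescue of galactose-driven cybrid death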). As to conditions: complex I mutant cybrid cells, 72 h, stronger effect = higher value.
For a further assay, the system named is R275C. Nature of the assay: BK channel mutant inhibitors and activators – cell-based, U2OS BacMam, thallium flux, beta subunits, selectivity assay, profiling panel (AID 1259406;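 active means thallium flux through the channel raised or lowered by more than 3 SD from vehicle-only wells, actives on both sides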;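 further: initial slope of Thallos dye fluorescence rise after thallium is added; log ratio against the mean of 0.3% DMSO vehicle wells on the same plate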). As to conditions: U2OS BacMam BK variants, at 30 µM.
The subject of another assay is R275C/beta1. The assay is described as above. As to conditions: U2OS BacMam BK variants, at 30 µM.
A further assay concerns R275C/beta2Delta. The assay is described as above. The settings on record: U2OS BacMam BK variants, at 30 µM.
In a further assay the test system is R275C/beta4. The assay is described as above. The settings on record: U2OS BacMam BK variants, at 30 µM.
The next assay deals with R275C/Slo1WT/beta2. Described as above. The settings on record: U2OS BacMam BK variants, at 30 µM.
Assay [14] can be described thus: viability loss with induced miR-34 in A549 – imaging, A549 dox-inducible miR-34, nuclei and caspase counts, primary screen (AID 1347080;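 active means compounds whose cell count with miR-34 switched on is under 0.7 times the count with it off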). The settings on record: A549 miR-34 inducible, Hoechst nuclei count, 48 h.
Assay [15] is described as follows: growth inhibition, single agents and combos, ICB984, cell-based, cisplatin or BGB combos, synergistic combos for chromothripsis tumors (AID 1671451).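 Further: cells exposed for 96 hours before readout; 0% = vehicle DMSO and 100% = killing by high DMSO.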 As to conditions: ICB984 medulloblastoma cells, drug combinations, stronger effect = higher value.

In the case of `NNCCc1ccccc1`, the inhibition (usually the drop in the measured response relative to a control, in per cent) in assay [1] was 3.3%; in assay [10], 1.19% (inactive) and -5.91% (inactive); in assay [11] it was -0.87% (inactive) and -0.48% (inactive). Also, the score in [2] was 0.97. The molecule also showed a rescue above control in assay [3] of -3.55. For the same molecule, the cytochrome c release ratio in [4] stood at 1.02. In assay [5], the inhibition of aggregation was 15.4%. In [6], this molecule yielded a glutamate uptake change of 2.77%. Besides, the aggregation suppression score in [7] was found to be 1.47. Further, the survival in assay [8] is 9.5 (inactive). The fluorescence ratio in [9] is 0.99 (inactive) and 1.14 (inactive); in assay [12], 0.96 (inactive) and 1.02 (inactive). The z-score in assay [13] is 0.14 (inactive) and 0.22 (inactive) and 0.6 (inactive). The log fold change Tl+ flux in the assay on R275C is -0.025 (inactive); in the assay on R275C/beta1 it was 0.00562 (inactive); in the assay on R275C/beta2Delta it was -0.0402 (inactive); with R275C/beta4, -0.0112 (inactive); with R275C/Slo1WT/beta2, 0.022 (inactive).
With `O=C(C1CCCCC1)N1CC(=O)N2CCc3ccccc3C2C1` (stereo not drawn), the inhibition in assay [1] was 2.42%; in [10], -5.91% (inactive); in assay [11], -2% (inactive). Moreover, the score in [2] was 0.82. Also, in assay [3], the rescue above control was -8.41. Besides, the cytochrome c release ratio in assay [4] stood at 0.99. Further, in assay [5], the inhibition of aggregation was 65.4%. This molecule also came in with a glutamate uptake change in assay [6] of 7.89%. In assay [7], this molecule came in with an aggregation suppression score of 0.607. For the same molecule, the survival in assay [8] is 12.2 (inactive). Moreover, the fluorescence ratio in assay [9] and in [12] was 0.91 (inactive) throughout. In assay [13], the z-score is 1.16 (inactive) and -1.2 (inactive) and 1.07 (inactive). For the same molecule, the log fold change Tl+ flux was -0.0164 (inactive) in the assay with R275C; 0.0419 (inactive) in the assay with R275C/beta1; -0.0208 (inactive) with R275C/beta2Delta; 0.0526 (inactive) in the assay with R275C/beta4; 0.0259 (inactive) in the assay with R275C/Slo1WT/beta2.
Turning to `CC12CC3CC(C)(C1)CC(N)(C3)C2`, the results for the inhibition in assay [1], in assay [10] and in assay [11] were 12.5%, -1.36% (inactive) and -0.48% (inactive), respectively. In addition, in assay [2], the score is 1.59. In addition, the rescue above control in assay [3] was -2.96. Besides, the cytochrome c release ratio in [4] is 1.07. In [5], the inhibition of aggregation was 35%. For the same molecule, the glutamate uptake change in [6] worked out at 2.56%. Also, the aggregation suppression score in assay [7] is 1.45. Also, the survival in [8] is 11.7 (inactive). The fluorescence ratio in [9] and in assay [12] was 1.02 (inactive) in each case. In addition, the z-score in assay [13] was -0.41 (inactive) and 0.5 (inactive) and -0.635 (inactive). Further, the log fold change Tl+ flux with R275C was 0.00266 (inactive); in the assay on R275C/beta1, -0.0595 (inactive); with R275C/beta2Delta, 0.0488 (inactive); in the assay on R275C/beta4, 0.0101 (inactive); with R275C/Slo1WT/beta2 it was -0.103 (inactive).
As to `S=c1nc[nH]c2nc[nH]c12`, the inhibition in [1] was 26.7%; in assay [10] it was -1.36% (inactive); in assay [11], 0.29% (inactive); in [15] (BGB IC20 combo, at 0.005 µM), -10.3% and -30.1% and -29.5%; in assay [15] (BGB IC40 combo, at 0.005 µM), -20.2% and -36.3% and -18.2%; in [15] (BGB IC40 combo, at 0.05 µM), -14.4% and -4.47% and -23%. Also, the inhibition in [15] (at 0.5 µM) was -13.7% (inactive) and -13.9% (inactive) and -17.8% (inactive); in [15] (cisplatin combo, at 0.05 µM), -14.4% and -8.61% and -23%; in [15] (cisplatin combo, at 0.5 µM), -25.2% and -17.5% and -28.1%; in assay [15] (cisplatin combo, at 5 µM) it was -3.58% and -36.1% and -37.1%; in assay [15] (measured here: 5 uM single agent, at 5 µM) it was -34.5% and -9.53% and -28.9%. For the same molecule, in [2], the score is 1.45. The rescue above control in assay [3] is -8.7. Besides, the cytochrome c release ratio in [4] was 0.93. This molecule also displayed an inhibition of aggregation in assay [5] of 66.2%. Besides, in [6], the glutamate uptake change turned out to be 12.1%. In addition, the aggregation suppression score in [7] was determined as 1.29. The results for the fluorescence ratio in assay [9] and in [12] were 1.03 (inactive) and 0.99 (inactive), respectively. For the same molecule, the fold change in [14] (stronger effect = lower value, cell number ratio, induced over uninduced) is 0.793 (inactive) and 0.952 (inactive) and 0.815 (inactive); in [14] (measured here: relative caspase fold change +Dox/-Dox) it was 1.23 and 0.341 and 5.81. Besides, the cell count in assay [14] (measured here: total cells with miR-34 induction, stronger effect = lower value) was 5690 and 7180 and 6280; in assay [14] (measured here: total cells without miR-34 induction) it was 7180 and 7540 and 7700. In [13], the z-score is 2.91 (active). The log fold change Tl+ flux in the assay with R275C is -0.0342 (inactive); with R275C/beta1, 0.0271 (inactive); with R275C/beta2Delta, -0.0376 (inactive); in the assay with R275C/beta4, -0.0907 (inactive); with R275C/Slo1WT/beta2, 0.0711 (inactive).

Values taken from PubChem BioAssay.
